HPGD inh = inhibitors of human 15-hydroxyprostaglandin dehydrogenase (HPGD); P15428; purified HPGD, NADH fluorescence kinetic, PGE2 substrate; Potency, µM, without a hit: top-dose activity change, negative = inhibition, actives largely listed as inhibitors; 150,000 compounds, 4.3% hits; active means well fitted inhibition curve with a large enough effect, not every such curve was filed as active; inconclusive means small, poorly fitted or top-dose-only effect, or another doubt; inactive means no such curve, though single readings can be large or run the other way; further: potency means the concentration at half of the fitted maximal effect
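20 nM HPGD preincubated 15 min at room temperature with compound in 50 mM Tris-HCl pH 8, 0.01% Tween 20. Started with 1 mM NAD+ and 30 uM prostaglandin E2; NADH fluorescence (360/450 nm) read 5 times over 30-s intervals, last minus first.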
IMPase Li cell = IMPase inhibition in cells with lithium potentiation; CHO-M1 cells, IP1 TR-FRET (IP-One), carbachol + lithium; Potency, µM (top dose mostly 59.4 µM), without a hit: at the highest dose activity, negative = IMPase inhibition, usual class: inhibitors; 210,000 compounds, 0.35% hits;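 further: IP1 builds up when IMPase is blocked and the TR-FRET signal falls; potency means the concentration at half of the fitted maximal effect; plate controls were basal vehicle for no effect and high inhibitor control for full effect; nearly all actives have a fitted effect of over 50% in size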
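Test compounds were applied to CHO-M1 cells previously cultured for 16–30 h at 2000 per well. A small lithium amount accompanied them; after 30 min at 37C, IP1 was quantified by TR-FRET.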
ALDH1A1 inh = blocks purified human ALDH1A1 activity. Purified ALDH1A1, NADH fluorescence, propionaldehyde substrate. AID 1030. 220,000 compounds, 7.3% hits. Potency, µM (doses to about 75.3 µM), without a hit: at the highest dose activity, negative = inhibition, usual class: inhibitors; active means well fitted inhibition curve with a large enough effect, not every such curve was filed as active; inconclusive means small, poorly fitted or top-dose-only effect, or another doubt; inactive means no such curve, though single readings can be large or run the other way;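 further: potency means the concentration at half of the fitted maximal effect; plate controls were no enzyme wells and a reference inhibitor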
IMPase cell inh = membrane-permeable compound that blocks inositol monophosphatase | CHO-M1 cells, IP1 accumulation, HTRF TR-FRET ratio | inhibition (IP1 accumulation), % at 46.1 µM | P97697 | 120,000 tested, under 10 active; active means well fitted curve in the direction sought with a large enough effect in the signal ratio, not every such curve was filed as active; inconclusive means small, poorly fitted or top-dose-only effect, or a change in a side signal; inactive means no such curve, though single readings can be large or run the other way; the % refers to the signal ratio;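 further: cells stimulated with carbachol in lithium chloride buffer; plate controls were DMSO basal wells for no effect and reference inhibitor wells for full effect; higher means more IMPase inhibition seen as more IP1 and lower FRET ratio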
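CHO-M1 cells (CHO stably expressing M1 receptor), compound up to 46 uM final, stimulated with carbachol (50 uM as added) in buffer with 50mM LiCl, pH 7.4, 30 min at 37C. Cytosolic IP1 read by TR-FRET; AC50 from Hill fits.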
PNC inhibitor = perinucleolar compartment assembly inhibition; 140,000 compounds, 3.1% hits; activity change (PNC), negative = inhibition, % at 10 µM; PC3M PTB-GFP, PNC prevalence imaging, 16 h; hits give low values;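 active means readout at or below -70, meaning at least 70% loss of cells showing the perinucleolar compartment, a nuclear body marking cancer cells; inconclusive means readout between -30 and a set limit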;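 further: plate controls were DMSO wells for no effect and camptothecin positive control wells for full effect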
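PC3M cells stably expressing PTB-GFP, 750–1000 cells/well, treated 16 h at 37 °C with compound (23 nl of library stock), in duplicate. After paraformaldehyde fixation and Hoechst stain, imaged at 20x; PNC prevalence scored by image analysis.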
12-hLO inh = 12-hLO (ALOX12) enzyme inhibition. P18054. purified 12-hLO, xylenol orange hydroperoxide absorbance. Potency, µM (series often up to 57.1 µM), without a hit: at the highest dose activity change, negative = inhibition, hits mostly inhibitors. 150,000 compounds, 0.12% hits. AID 1452; further: potency means the concentration at half of the fitted maximal effect; nearly all actives have a fitted effect of over 55% in size
Target sequence (P18054 whole entry, looked up): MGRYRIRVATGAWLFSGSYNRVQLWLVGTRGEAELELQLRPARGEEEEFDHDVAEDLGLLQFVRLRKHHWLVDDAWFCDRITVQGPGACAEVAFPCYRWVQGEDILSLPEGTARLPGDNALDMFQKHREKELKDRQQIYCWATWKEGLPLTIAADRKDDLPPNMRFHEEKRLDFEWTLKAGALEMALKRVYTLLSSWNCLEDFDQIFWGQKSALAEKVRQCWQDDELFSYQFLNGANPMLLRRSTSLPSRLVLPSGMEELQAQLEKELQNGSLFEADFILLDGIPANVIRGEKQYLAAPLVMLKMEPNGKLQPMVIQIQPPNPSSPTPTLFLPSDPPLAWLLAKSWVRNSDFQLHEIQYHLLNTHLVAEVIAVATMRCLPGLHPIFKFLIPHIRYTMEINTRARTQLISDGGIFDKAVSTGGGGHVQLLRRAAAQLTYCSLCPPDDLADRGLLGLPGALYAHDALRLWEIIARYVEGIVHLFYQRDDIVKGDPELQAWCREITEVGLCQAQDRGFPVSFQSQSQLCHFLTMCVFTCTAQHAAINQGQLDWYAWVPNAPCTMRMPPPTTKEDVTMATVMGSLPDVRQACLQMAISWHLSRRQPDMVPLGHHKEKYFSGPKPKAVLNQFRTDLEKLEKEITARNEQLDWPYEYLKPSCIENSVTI
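Purified human 12hLO (150 nM), preincubated 15 min with compound, then 40 uM arachidonic acid for 30 min, room temperature, Hepes pH 7.0 with 0.01% Triton X-100. Hydroperoxide detected by ferrous iron/xylenol orange; 573/405 nm absorbance ratio gives reaction progress.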
* hit, by the source's call; ? = inconclusive; . = no result shown; ! = not active in a repeat; [ ] = another dose, or the depositor's remark. Shown are actives, neighbours in structure and some others; about 11% of the full set was active somewhere. Unless noted, the call rests on the fitted dose curve; in most records, active means well fitted curve in the direction sought with a large enough effect; inconclusive means small, poorly fitted or top-dose-only effect, or another doubt; inactive means no such curve, though single readings can be large; an effect the other way counts as inactive or inconclusive. Unless noted, on the % scale 0 is the no-effect control and ±100 the full control effect.

SMILES | HPGD inh | IMPase Li cell | ALDH1A1 inh | IMPase cell inh | PNC inhibitor | 12-hLO inh
Cc1cccc(SCc2noc(C(=O)NCC3CCCO3)c2C(=O)O)c1 (centres undefined) | -13.6% | -28.2%[38.3 µM] | 4.0% | -8.2 | -89.7* | 3.2%
COCCCn1c2nc3ccccc3nc2c2c(=O)n(-c3ccccc3OC)c(C)nc21 | ? | -24.3% | -7.9% | -16.6 | -100.0* | 4.9%
O=C(COC(=O)c1cc(Br)ccc1Cl)NC1CCCC1 | . | -2.8% | -5.0% | . | . | .
COc1cccc(C(=O)Nc2cccc(-c3nnc(-c4ccco4)o3)c2)c1 | 20µM* | -15.9%[38.3 µM] | ? | 8.5 | -2.1 | -0.4%
O=C(CSc1ncn(-c2ccccc2)n1)Nc1ccc2c(c1)OCO2 | . | . | -13.8% | 7.7 | 1.0 | -6.5%
COc1cccc(N=Nc2c(=O)[nH]n3c(=O)cc(C)[nH]c23)c1 | 14.1µM* | 41.2%[38.3 µM] | -11.2% | ? | -7.5 | -12.7%
Cc1ccc(N2C(=O)C3C(C2=O)N2C(c4cccs4)C4C(=O)N(c5ccc(C)cc5)C(=O)C4N2C3c2cccs2)cc1 (centres undefined) | -5.5% | -3.6% | 3.5% | . | 45.7 | -5.8%
CN=C(Nc1ccc(C(=O)OC)cc1)SC1CC(=O)N(c2ccccc2F)C1=O (centres undefined) | -9.7% | 8.8%[38.3 µM] | 9.0% | 13.5 | -108.4* | -0.7%
COCCN(C(=O)CCc1ccccc1OC)c1nnc(-c2cccnc2)s1 | . | 10.4% | 3.9% | . | . | .
C/C(=C\C(=O)c1ccc(Cl)cc1Cl)N(C)C | . | -8.4% | 5.62µM* | . | . | .
CSC(=NC#N)N1CCN(c2ccccn2)CC1 | . | 1.2% | 17.8µM* | . | . | .
CN(C)c1nc(Cl)nc(N(C#N)CCOc2ccccc2)n1 | . | 2.8% | 14.1µM* | . | . | .
CCCn1nnnc1SCC(=O)c1ccc2c(c1)OCCO2 | -24.0% | 26.2%[38.3 µM] | 3.16µM* | 2.5 | ? | -0.2%
COc1cc(OC)cc(C(=O)NNC(=S)Nc2ccc(S(N)(=O)=O)cc2)c1 | . | 1.4% | 11.2µM* | . | . | .
c1ccc(Cc2nnc3sc(-c4cccnc4)nn23)cc1 | 14.1µM* | -4.5%[38.3 µM] | 11.2µM* | -5.0 | ? | -6.3%
O=C(CCS(=O)(=O)c1cccc2nonc12)NCc1ccc(Cl)cc1 | . | 9.3% | 8.91µM* | . | . | .
COC(=O)c1ccc(C)c(NS(=O)(=O)c2ccc(C)c([N+](=O)[O-])c2)c1 | -13.4% | 1.7%[38.3 µM] | ? | -7.7 | 12.7 | -2.2%
O=C(CSc1ccc(-c2ccccc2)nn1)Nc1ccc2c(c1)OCCO2 | -4.8% | -2.2% | -12.4% | . | -113.0* | -3.5%
Cc1ccccc1C | -7.2% | 14.9% | 3.2% | . | . | -1.7%
CCN(CC)S(=O)(=O)c1ccc2oc(SCC3CN=C(c4ccc(OC)cc4)S3)nc2c1 (centres undefined) | 14.1µM* | 13.2%[38.3 µM] | 22.4µM* | 16.3 | 24.0 | -4.3%
COCCNC(=O)CC(c1ccccc1)c1ccccc1 | 14.1µM* | 26.6%[38.3 µM] | 8.3% | 1.1 | 19.8 | -4.0%
FC(F)(F)c1nc2nc(Cl)c(Cl)nc2n1CCCN1CCOCC1 | ? | -6.0% | -2.4%[13.5 µM] | . | . | 0.7%[11.4 µM]
COC(=O)N1C(C2CC2)=Cc2ccccc2C1CC(C)=O (centres undefined) | -3.8% | 10.9% | 2.4% | . | . | 1.9%[11.4 µM]
CCCOc1ccc(C2CC(=O)Nc3c2c(=O)n(C)c(=O)n3C)cc1OC (centres undefined) | . | . | . | 7.6 | . | .
NCCC[C@@H](CC(=O)N[C@@H]1CCCC[C@H]1C(=O)N[C@H](CC(=O)N[C@@H](CCC(=O)O)CC(=O)O)Cc1c[nH]c2ccccc12)NC(=O)C[C@H](Cc1c[nH]c2ccccc12)NC(=O)[C@@H]1CNCC[C@H]1N | -4.8% | 12.6% | -4.6% | . | . | -1.2%
SMILES | HPGD inh | IMPase Li cell | ALDH1A1 inh | IMPase cell inh | PNC inhibitor | 12-hLO inh
NC(=S)Cc1nc(-c2ccc(Cl)cc2)cs1 | . | 14.9% | 2µM* | . | . | .
O=C(c1ccncc1)N1CCC2(CCCN(c3ccc(-c4ccccc4)cc3)C2)CC1 | -1.1% | 9.2% | -8.3% | . | . | -3.8%
O=C(NNc1cccc(Cl)n1)Nc1cccc(C(F)(F)F)c1 | -16.5% | -3.3% | 20µM* | . | 42.4 | -2.3%
COc1ccc(C2C(C#N)=C(N)Oc3c2c(C)nn3-c2ccccc2)cc1Cn1nc(C)c([N+](=O)[O-])c1C (centres undefined) | ? | 11.8%[38.3 µM] | 5.01µM* | 6.3 | 1.3 | -21.8%
CC1(C)CC(=O)c2cc(C(=O)Nc3ccc(Br)cc3)c(=O)n(-c3ccc(Cl)cc3)c2C1 | . | . | . | 0.6 | . | .
O=C(Nc1ccc(NC(=S)NC(=O)c2cccs2)cc1)c1ccccc1 | -8.8% | 1.5% | ? | . | 18.9 | -2.5%
C=CCOC(=O)C(C(C)=O)C(NC(=O)OC)c1ccco1 (centres undefined) | . | . | 11.4%[13.5 µM] | . | . | .
CNc1nc(-c2ccc3c(c2)CCN3C(=O)CC(C)(C)C)c(C)s1 | . | 15.8% | -13.2% | . | . | .
CCn1c2ccccc2c2cc(CN3CCN(Cc4ccc(Cl)cc4)CC3)ccc21 | . | . | . | -7.1 | . | .
COc1ccc(-c2cc(C(F)(F)F)n3nc(C(=O)O)c(Cl)c3n2)cc1OC | . | . | . | 0.7 | . | .
O=C(O)C1CCCN1C(=O)c1cncc(Br)c1 (centres undefined) | 2.4% | 3.5%[38.3 µM] | 20µM* | 3.7 | -13.1 | -7.9%
O=C(O)CCCN1C(=O)c2ccc(Oc3cccc([N+](=O)[O-])c3)cc2C1=O | . | 6.1% | 0.0% | . | . | .
Cc1cccc(C(=O)NNC(=O)c2cccc(C)c2)c1 | -0.6% | -10.0% | 0.5% | . | 2.4 | 5.1%
O=C(NCc1ccco1)c1ccc2ccccc2c1 | 31.6µM* | 22.0%[38.3 µM] | 0.9% | -6.3[1.84 µM] | ? | -4.7%
Cc1ccc2c(c1)nnn2C1CCN(C(=O)c2ccccc2F)CC1 | . | -0.6% | ? | . | . | .
O=c1[nH]c(CSc2nc(-c3ccc(F)cc3)cs2)nc2ccccc12 | -3.0% | -0.6% | 12.8% | . | -116.4* | 0.9%
COc1cc(/C=C/C(=O)c2ccc(NS(=O)(=O)c3ccc(C)cc3)cc2)ccc1OC(F)F | 15.8µM* | -7.1% | -1.5% | . | -28.2 | -22.7%
CC(=O)Nc1ccc(NC(=O)C(C)Oc2ccc(Cl)cc2Cl)cc1 (centres undefined) | . | -1.1% | 5.2% | . | . | .
